Measurements as given in PubChem BioAssay AID743398 (Broad Institute, 2014).
The whole screen tested about 300,000 compounds, of which about 3,600 (1.2%) were called active. No stated cut-off is given here; in the data, active means activation above about 30% (passing the limit was not always enough); inconclusive means no clear call, values can overlap the other calls. This excerpt belongs to a sample that is enriched for actives.

Test: Wnt/beta-catenin pathway activators, primary screen, cell-based, plate reader, single point (AID 743398);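 further: 0% = neutral control wells and 100% = positive control wells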
Settings: Wnt/beta-catenin reporter cell assay, activator, at 9.35 µM, hits give high values

activation, inactive:
CCc1nc2c(OCc3ccc(C(F)(F)F)cc3)cccn2c1N(C)C(=O)CC(C)C -1.72%, Cc1ccc(Cl)cc1NC(=O)c1ccccn1 -3.27%, COc1cccc(C(NC(C)=O)c2nc(-c3cnc4ccccc4c3)cs2)c1 (stereo not drawn) -0.125%, CCc1cc(-c2nnn(CCC3COCCO3)c2CC)ccc1-c1cn(Cc2ccc3ccccc3c2)nn1 (stereo not drawn) -3.93%, c1ccc(C(=NNc2nc3ccccc3s2)c2ccccn2)cc1 5.23%, O=C(c1ccc(CS(=O)Cc2ccccc2Cl)o1)N1CCN(c2ccccc2)CC1 (stereo not drawn) -4.44%, CCc1nc2ccc(C(=O)Nc3ccc(OC)c(OC)c3)cn2c1N(C)C(=O)c1cccc(OC)c1 -0.76%, CC(=O)C1=C(C)N(Cc2ccc(Cl)cc2)C(=S)NC1c1ccc(F)cc1 (stereo not drawn) -10%, O=C(COc1ccc([N+](=O)[O-])cc1)Nc1ccc(N2CCCC2)cc1 -2.41%, O=C(NS(=O)(=O)c1cccs1)[C@H]1O[C@@H](n2ccc(=O)[nH]c2=O)[C@H](O)[C@@H]1O -2.42%, COC(=O)C1=C(C)N(Cc2ccccc2C(F)(F)F)C(=NCc2ccc(C(F)(F)F)cc2)NC1c1ccc(F)cc1 (stereo not drawn) -3.9%, CCN(C(=O)CSc1ncnc2c1cnn2-c1ccccc1)C1CCS(=O)(=O)C1 (stereo not drawn) 0.526%, Cc1cc(C)nc(Nc2cc([N+](=O)[O-])ccc2C)n1 -0.166%, Cc1nc(C)c(-c2csc(NCCc3ccccc3)n2)s1 10.9%, COc1cccc(CNc2nc(NCc3cccs3)nc3ccsc23)c1 -1.69%, COc1ccc(-c2cc3c(c4c2ccn4C)C2CCC3C2)cn1 (stereo not drawn) -0.553%, CCCc1cc(C(=O)Nc2ccc(C(=O)OC)cc2)cs1 0.573%, COc1ccc(-c2cn3cccnc3n2)cc1 26.2%, Cc1ccc(C)c(CN2CCC(CNC(=O)C3CCCN(c4ncnc5c4nc4n5CCCCC4)C3)CC2)c1 (stereo not drawn) 2.22%, COc1ccc(C(O)c2nc(-c3ccc(OC)nc3)cs2)cc1 (stereo not drawn) -2.19%, CC(=O)Nc1cccc(-c2cc(NC=O)c3ncc(-c4ccc(F)c(Cl)c4)n3c2)c1 -1.52%, CCCCCCN1C[C@H](O)[C@@H](n2cc(C3CC3)nn2)C[C@@H]1c1ccc(Cl)cc1 0.514%, Cc1noc(C)c1C(=O)Nc1ccccn1 -1.19%, O=C(Nc1ccc(C(=O)O)c(O)c1)c1ccccc1 -0.311%, Cc1sc2ncnc(N3CCC(C(=O)NNC(=O)c4ccc(F)cc4)CC3)c2c1C 3.2%, COC(=O)c1ccc(CN2C(=O)[C@]3(OCCC=C[C@H]3C)c3c(Br)cccc32)cc1 -10.3%, COc1cc(N=Cc2c(O)c3ccccc3oc2=O)c(OC)cc1Cl -0.517%, CN[C@H]1C[C@H]2c3[nH]c4c(-c5ccccc5)cccc4c3CCN2C(=O)[C@H]1[C@H](C)O -5.37%, COc1cc2ccccc2cc1C(=O)Nc1ccncc1 11.7%, Cc1ccc2nc(N3C(=O)C(O)=C(C(=O)c4ccco4)C3c3cccc(O)c3)sc2c1 (stereo not drawn) 8.29%, CC1C(C)N(C(=O)CCl)c2ccccc2N1C(=O)CCl (stereo not drawn) -5.8%, Cc1ccc(S(=O)(=O)N2CCN(C(=O)COC(=O)c3c(C)cc(C)cc3C)CC2)c(C)c1 -2.2%, CN1C(=O)C2CC(O)C(SC3CC4C(=O)N(C)C(=O)C4CC3O)CC2C1=O (stereo not drawn) -1.16%, CC(=O)Nc1ccc(C=CC(=O)c2ccc([N+](=O)[O-])cc2)cc1 -6.15%, C=CCSc1nc2ccccc2[nH]1 0.251%, O=C(Nc1nnc(C2CC2)s1)c1ccccn1 3.38%, N#Cc1ccccc1NC(=O)c1ccc2c(c1)OCO2 3.38%, CC1(Oc2cccc(F)c2)CCN(Cc2ccccc2OC(F)F)C1 (stereo not drawn) 0.111%, CCCCCCn1c(=O)n2n(c1=O)C[C@]1(OC(=O)NCc3ccc(OC)c(OC)c3)CN(S(=O)(=O)c3ccc(C)cc3)C[C@]1(O)C2 -4.95%, CC(Sc1ccc(S(=O)(=O)N2CCN(C)CC2)cn1)C(=O)NC1CCCC(C)C1C (stereo not drawn) -1.63%, CCCCCCCCN1C(=O)[C@@H](CC(=O)NCc2ccc(C)o2)C[C@@]2(C(=O)OC)C1=C[C@H](C(C)(C)C)O[C@@H]2C -3.74%, CCc1nc2c(OCc3ccccc3)cccn2c1N(C)C(=O)c1ccco1 -1.39%, CNS(=O)(=O)c1ccc(NC(=O)Nc2ccc3c(c2)OCO3)cc1 26.8%, COc1ccc(OCc2cc(C(=O)NCC3(C)COC3)no2)c(Cl)c1 7.69%, CCOC(=O)[C@H]1Nc2ccc(Cl)cc2[C@@H]2[C@H]1C1CC(c3ccccc31)N2C(=O)OCc1ccccc1 (stereo partly drawn) -1.09%, Cc1nc2ccc(NC(=O)C3CCCCC3)cc2s1 15.2%

activation, active:
CCOc1ccc2cc(C#N)c(SCC(=O)OC)nc2c1 86%, Cc1ccc(OC(=O)c2c(C)nn(-c3ccccc3)c2C)cc1 57.6%, Cc1ccc(-n2c(C)cc(/C=C(\C#N)C(=O)NCC3CCCO3)c2C)cc1 (stereo not drawn) 38.2%, CC(=O)Nc1ccc(C(=O)/C=C/c2ccc[nH]2)cc1 42.8%, Cc1ccc2nc(N3CCN(C(=O)c4ccco4)CC3)sc2c1 40%, Cc1cc(/C=C2/SC(=O)N(CC(=O)OC(C)C)C2=O)c(C)n1C 32.5%, CCCCOc1ccc(-c2nnc(-c3ccco3)o2)cc1 46.7%, Cc1cnc(NC(=O)c2ccccn2)s1 41.6%, Cc1cc(C)c(C#N)c(SCC(=O)Nc2ccccc2)n1 39.1%, Brc1ccc(C2CC(c3ccccc3)=Nc3ccccc3N2)cc1 (stereo not drawn) 63.6%, O=C(Cc1nc2ccccc2[nH]c1=O)c1ccc(Cl)cc1 52.5%, O=C(NCCc1c[nH]c2ccccc12)c1cc2ccccc2oc1=O 40.4%
